We go through 13 molecules from PubChem BioAssay (NCATS).

For assay [1], the target named is Thioredoxin reductase 1, cytoplasmic (Rattus norvegicus) (UniProt O89049). The assay is described as follows: qHTS Assay for Substrates of Mammalian Selenoprotein Thioredoxin Reductase 1 (TrxR1) (AID 488772).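 Further: series mostly up to about 57 µM; 0% is about no effect; a drop in NADPH fluorescence below the no-compound background marks a TrxR1 substrate.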 In outline: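 In this dual-purpose format, potential substrates are identified from the first fluorescence read after selenite addition, not from the 8-minute delta. Rat enzyme is preincubated with NADPH and then with compound at ~22 deg C.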

The target of assay [2] is Flap endonuclease 1 (Homo sapiens) (UniProt P39748). The assay is described as follows: qHTS Validation Assay for the Inhibitors of Human Flap endonuclease 1 (FEN1) (AID 488816). Further: potency means the concentration at half of the fitted maximal effect. An outline of the steps: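 qHTS format: compounds and 10 nM FEN1 incubated 15 min at room temperature before adding 50 nM substrate. Cleavage followed by reads at 0 and 15 min; normalized data fitted to a four-parameter Hill curve.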
In general terms: qHTS replaces the single test concentration by a dilution series.

Assay [3] addresses M-phase phosphoprotein 8 (Homo sapiens) (UniProt Q99549). The assay can be described thus: qHTS Validation Assay for Inhibitors for MPP8 Chromodomain Interactions with Methylated Histone Tails (AID 488949). Further: nearly all actives have a fitted effect of over 55% in size. Further: potency means the concentration at half of the fitted maximal effect. An outline of the steps: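 50 nM MPP8 + 50 nM b-H3K9me3 peptide, PBS pH 7.4/0.01% Tween-20, 30 min RT; + cpd 30 min RT; + AlphaScreen donor/Ni-chelate acceptor beads 10 ug/mL final, 30 min dark; luminescence read.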

The target in assay [4] is Chromobox protein homolog 1 (Homo sapiens) (UniProt P83916). The assay can be described thus: qHTS Validation Assay for Inhibitors of HP1-beta Chromodomain Interactions with Methylated Histone Tails (AID 488953). Further: nearly all actives have a fitted effect of over 50% in size. Further: potency means the concentration at half of the fitted maximal effect. An outline of the steps: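 Compounds pinned into a preassembled complex of HP1-beta and trimethyl-K9 histone H3(1-18) biotin peptide (50 nM each; PBS pH 7.4, 0.01% Tween-20). After 30 min, bead-based AlphaScreen detection followed.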
Chromobox protein homolog 1 (Homo sapiens), sequence (P83916 whole entry, looked up): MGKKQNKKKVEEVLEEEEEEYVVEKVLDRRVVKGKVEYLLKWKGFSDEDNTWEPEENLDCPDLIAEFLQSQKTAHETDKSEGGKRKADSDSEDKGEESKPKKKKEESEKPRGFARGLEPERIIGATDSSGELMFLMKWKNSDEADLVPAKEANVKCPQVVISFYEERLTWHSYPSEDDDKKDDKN

Assay [5] concerns the target Methanococcus maripaludis chaperonin (MmCpn) (UniProt Q6LX38). The assay can be described thus: High-Throughput Screening for Modulators of Cytosolic Chaperonin Activity: MmCpn Primary Screen (AID 488978).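 Further: 50 nM MmCpn enzyme hydrolysing 30 µM ATP at 37 °C; 0% is about no effect.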 An outline of the steps:
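Steps: chaperonin 50 nM final; add compound, 5 min RT; start with ATP, 30 uM final; hold 10 min at 37C; add ADP Transcreener HTRF reagent, 5 min; read ex 320, em 590 and 665 nm.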

Assay [6] deals with Transient receptor potential cation channel subfamily V member 1 (Homo sapiens) (UniProt Q8NER1). The assay can be described thus: HTS Assay for Compounds that Act as Enhancers of the Vanilloid Receptor 1 (AID 488979). Further: 0% is about no effect. An outline of the steps: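 Calcium influx kinetics via Fluo-8 (480/520 nm) in TRPV1-expressing cells, 2000/well cultured overnight at 35.5C. Compound-alone read 3 min (agonist phase), followed by EC20 capsaicin challenge for 2 min (enhancer phase).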

Assay [7] has as its target Thyrotropin receptor (Homo sapiens) (UniProt P16473). The assay can be described thus: qHTS Assay for Antagonists of the Thyroid Stimulating Hormone Receptor (AID 488980). Further: series mostly up to about 58 µM; 0% is about no effect. In outline: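 Readout is cAMP by HTRF competition between cellular cAMP and cAMP-d2 for a cryptate-labelled antibody. Antagonism was assessed in TSHR-transfected HEK293 cells stimulated with 4 nM TSH (EC80, final) in the presence of RO 20-1724.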

The target in assay [8] is D(1A) dopamine receptor (Homo sapiens) (UniProt P21728). The assay is described as follows: HTS Assay for Allosteric Agonists of the Human D1 Dopamine Receptor: Primary Screen for Agonists (AID 488981). Further: 0% is about no effect. An outline of the steps:
(§1)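 Calcium flux in an inducible, force-coupled HEK293 Trex D1 line (overnight at 30 C): agonist mode is the 180 s kinetic read after compound; potentiator mode is the following 180 s read after dopamine at EC20.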

For assay [9] the target is unchanged. The assay can be described thus: HTS Assay for Allosteric Agonists of the Human D1 Dopamine Receptor: Primary Screen for Antagonists (AID 488983).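 Further: calcium flux response to an EC80 dopamine challenge measured with no-wash dye; nearly all actives have a fitted effect of over 65% in size.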 Further: potency means the concentration at half of the fitted maximal effect. In outline: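 In this primary screen, compounds are applied to calcium-dye-loaded HEK293 T-REx cells with force-coupled D1 expression induced overnight at 30 C. An EC80 of dopamine follows the 180 s compound phase, and calcium is monitored for a further 180 s.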

The target in assay [10] is ATP-dependent 6-phosphofructokinase (Trypanosoma brucei brucei) (UniProt O15648). The assay can be described thus: qHTS Assay to Find Inhibitors of T. brucei phosphofructokinase: hit validation (AID 492961).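 Further: luminescence reports ADP formed as PFK phosphorylates fructose-6-phosphate with ATP; series mostly up to about 51 µM; on the % scale 0 is the no-effect control and ±100 the full control effect.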 An outline of the steps: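 Measures ADP output of PFK (1.25 nM) at 0.1 mM ATP, 0.5 mM F6P, pH 8.0 TEA buffer with 5 mM MgCl2. No-enzyme wells define full inhibition; uninhibited enzyme wells define zero.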

Assay [11] is described as follows: Validation screen for small molecules that induce genotoxicity in human embryonic kidney (HEK293T) cells expressing luciferase-tagged ELG1 (AID 493106). Further: potency means the concentration at half of the fitted maximal effect. An outline of the steps:
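In this validation screen, increased ELG1-luciferase signal flags compounds causing genetic stress. HEK293T reporter cells are treated 16 hr (37 °C, 5% CO2), developed with ONE-Glo for 30 min at room temperature, and imaged on a CCD-based reader.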

Assay [12] addresses ATPase family AAA domain-containing protein 5 (Homo sapiens) (UniProt Q96QE3). The assay can be described thus: Validation screen for small molecules that inhibit ELG1-dependent DNA repair in human embryonic kidney (HEK293T) cells expressing luciferase-tagged ELG1 (AID 493107). Further: nearly all actives have a fitted effect of over 70% in size. Further: potency means the concentration at half of the fitted maximal effect. In outline:
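Compounds reducing 5-fluorouridine-driven ELG1-luciferase signal in HEK293T cells were scored; exposure lasted 16 hr at 37 °C with luminescence detected via ONE-Glo.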

Assay [13] concerns the target Thyrotropin-releasing hormone receptor (Homo sapiens) (UniProt P34981). The assay is described as follows: qHTS for Small Molecule Agonists and Allosteric Enhancers of Human TRH Receptor: Validation Screen for Agonists (AID 493127;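 active means calcium activation more than 3 SD above the typical response in the agonist read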;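 further: intracellular calcium rise by fluo-8 fluorescence before TRH EC20 addition; 0% is about no effect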). The settings on record: TRH receptor agonist cell assay; at 2 µM; stronger effect = higher value. An outline of the steps: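 Kinetic fluorescence assay of agonist-induced calcium release: overnight-plated TRHR cells, room-temperature fluo-8 loading, baseline then compound addition with per-second reads.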

Assay [14] is described as follows: Nrf2 qHTS screen for inhibitors: Validation (AID 493153; active means well fitted inhibition curve with a large enough effect in the main read-out, with a control signal flat, not every such curve was filed as active; further: potency means the concentration at half of the fitted maximal effect). The settings on record: Potency: luciferase luminescence; viability change: measured here: cytotoxicity max response. An outline of the steps: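 In this counterscreened reporter format, each well gives two signals: CellTiter-Fluor fluorescence for cytotoxicity and ARE-luciferase luminescence for Nrf2 function. A549 ARE_Fluc cells in 5% FBS OPTI-MEM were exposed to compound titrations for 18-24 h.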

Assay [15] is described as follows: qHTS for Inhibitors of Cell Surface uPA Generation: Validation Assay (AID 493164).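 Further: RAW 264.7 macrophage cells exposed to compound for 18 h; 0% is about no effect.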 In outline:
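Compounds are titrated over seven points (2.45 nM–38.3 uM final) onto pre-plated RAW 264.7 cells and incubated for 18 h. Retained intracellular ATP, measured with ATP-Lite, indicates blocked lethal factor entry.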

Assay [16] concerns the target Galactokinase (Homo sapiens) (UniProt P51570). The assay can be described thus: qHTS Validation Assay for Inhibitors of Human Galactokinase (GALK) (AID 493189). Further: 0% is about no effect. In outline: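 5 nM GALK / 100 uM galactose / 35 uM ATP, 20 mM HEPES pH8.0, 5 mM MgCl2, 60 mM NaCl, 1 mM DTT, 0.01% BSA (final). RT 1 h; Kinase-Glo Plus luminescence.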
Assay [17] can be described thus: Validation screen for small molecules that induce DNA re-replication in SW480 colon adenocarcinoma cells (AID 504364). Further: 0% is about no effect. In outline:
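Hoechst-stained SW480 nuclei, imaged at 405 nm excitation after 48 hr compound exposure, were counted for elevated DNA content as the re-replication signal.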

For assay [18], the target named is D(1A) dopamine receptor (Homo sapiens) (UniProt P21728). The assay is described as follows: HTS Assay for Allosteric Agonists of the Human D1 Dopamine Receptor: Primary Screen for Potentiators (AID 488982). Further: potency means the concentration at half of the fitted maximal effect. In outline:
as §1

Inconclusive results are not listed. Calls of active or inactive are those of the source. Unless noted, the call rests on the fitted dose curve; in most records, active means well fitted curve in the direction sought with a large enough effect; inconclusive means small, poorly fitted or top-dose-only effect, or another doubt; inactive means no such curve, though single readings can be large; an effect the other way counts as inactive or inconclusive.

M-phase phosphoprotein 8 (Homo sapiens), sequence (Q99549 whole entry, looked up): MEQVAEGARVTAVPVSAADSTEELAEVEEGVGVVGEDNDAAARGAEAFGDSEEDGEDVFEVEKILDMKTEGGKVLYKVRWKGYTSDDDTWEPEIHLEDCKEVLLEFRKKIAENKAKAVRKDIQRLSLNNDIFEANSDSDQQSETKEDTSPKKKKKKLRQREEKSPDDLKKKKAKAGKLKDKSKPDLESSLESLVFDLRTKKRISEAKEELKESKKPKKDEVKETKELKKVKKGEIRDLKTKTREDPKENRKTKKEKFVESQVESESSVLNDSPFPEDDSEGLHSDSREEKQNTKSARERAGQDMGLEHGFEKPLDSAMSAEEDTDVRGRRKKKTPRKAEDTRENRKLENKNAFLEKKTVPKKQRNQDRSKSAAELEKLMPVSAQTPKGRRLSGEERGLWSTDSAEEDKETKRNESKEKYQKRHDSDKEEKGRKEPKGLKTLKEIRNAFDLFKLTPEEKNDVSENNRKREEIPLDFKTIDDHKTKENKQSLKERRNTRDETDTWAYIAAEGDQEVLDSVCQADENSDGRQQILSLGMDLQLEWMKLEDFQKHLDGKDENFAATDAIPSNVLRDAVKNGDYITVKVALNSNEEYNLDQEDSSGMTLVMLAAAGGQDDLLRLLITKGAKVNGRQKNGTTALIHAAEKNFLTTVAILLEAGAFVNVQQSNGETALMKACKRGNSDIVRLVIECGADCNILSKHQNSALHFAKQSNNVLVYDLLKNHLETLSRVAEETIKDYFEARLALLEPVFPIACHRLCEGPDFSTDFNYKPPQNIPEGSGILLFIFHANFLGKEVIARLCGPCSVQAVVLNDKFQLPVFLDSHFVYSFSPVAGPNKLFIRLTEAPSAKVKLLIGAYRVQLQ
ATPase family AAA domain-containing protein 5 (Homo sapiens), sequence (Q96QE3 whole entry, looked up, the tested form may be a part): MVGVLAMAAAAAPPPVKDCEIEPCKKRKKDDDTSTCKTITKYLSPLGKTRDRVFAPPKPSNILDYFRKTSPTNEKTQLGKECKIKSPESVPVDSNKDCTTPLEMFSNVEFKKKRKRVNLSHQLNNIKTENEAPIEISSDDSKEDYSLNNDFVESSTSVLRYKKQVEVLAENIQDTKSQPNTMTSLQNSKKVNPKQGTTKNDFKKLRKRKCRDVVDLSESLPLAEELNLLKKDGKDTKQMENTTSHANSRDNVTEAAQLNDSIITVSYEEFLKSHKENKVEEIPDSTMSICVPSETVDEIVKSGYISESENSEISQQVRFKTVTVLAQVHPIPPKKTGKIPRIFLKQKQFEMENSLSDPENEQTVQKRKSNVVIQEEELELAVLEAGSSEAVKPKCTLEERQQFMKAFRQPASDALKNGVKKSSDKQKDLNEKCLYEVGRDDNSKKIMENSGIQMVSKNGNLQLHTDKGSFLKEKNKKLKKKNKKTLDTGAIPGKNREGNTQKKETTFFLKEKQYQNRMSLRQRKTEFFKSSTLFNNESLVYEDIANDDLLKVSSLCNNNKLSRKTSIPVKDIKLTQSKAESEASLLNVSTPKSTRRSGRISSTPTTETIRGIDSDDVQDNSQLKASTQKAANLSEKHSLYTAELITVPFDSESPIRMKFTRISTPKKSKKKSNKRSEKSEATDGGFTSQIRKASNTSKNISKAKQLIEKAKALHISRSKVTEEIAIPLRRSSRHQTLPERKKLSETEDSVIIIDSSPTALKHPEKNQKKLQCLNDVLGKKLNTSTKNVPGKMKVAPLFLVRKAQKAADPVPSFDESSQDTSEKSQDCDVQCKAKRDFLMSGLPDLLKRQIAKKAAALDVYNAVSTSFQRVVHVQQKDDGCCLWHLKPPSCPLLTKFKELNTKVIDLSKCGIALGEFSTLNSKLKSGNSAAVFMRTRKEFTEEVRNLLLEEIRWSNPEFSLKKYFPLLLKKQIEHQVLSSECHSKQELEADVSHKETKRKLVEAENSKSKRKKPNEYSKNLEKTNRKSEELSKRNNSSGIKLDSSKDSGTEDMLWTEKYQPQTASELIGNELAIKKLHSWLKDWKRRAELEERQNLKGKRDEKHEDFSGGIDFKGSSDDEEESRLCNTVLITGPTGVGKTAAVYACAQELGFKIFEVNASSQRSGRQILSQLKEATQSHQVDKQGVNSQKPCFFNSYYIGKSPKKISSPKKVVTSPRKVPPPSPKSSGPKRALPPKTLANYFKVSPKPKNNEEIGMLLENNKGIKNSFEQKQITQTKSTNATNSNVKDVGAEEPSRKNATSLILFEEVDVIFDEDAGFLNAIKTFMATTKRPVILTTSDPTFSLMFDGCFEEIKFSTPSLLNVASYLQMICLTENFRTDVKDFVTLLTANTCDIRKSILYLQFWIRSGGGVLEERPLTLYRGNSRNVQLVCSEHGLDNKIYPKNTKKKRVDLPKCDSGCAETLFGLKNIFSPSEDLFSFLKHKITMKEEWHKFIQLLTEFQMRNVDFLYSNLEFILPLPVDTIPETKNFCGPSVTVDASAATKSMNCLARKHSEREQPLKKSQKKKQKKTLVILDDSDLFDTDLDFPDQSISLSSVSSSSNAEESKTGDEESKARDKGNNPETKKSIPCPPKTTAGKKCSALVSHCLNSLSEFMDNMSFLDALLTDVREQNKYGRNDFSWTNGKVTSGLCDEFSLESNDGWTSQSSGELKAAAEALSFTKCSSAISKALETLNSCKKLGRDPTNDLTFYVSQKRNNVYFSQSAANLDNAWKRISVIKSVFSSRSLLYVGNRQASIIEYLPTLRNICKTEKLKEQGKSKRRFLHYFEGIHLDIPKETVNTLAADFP
Methanococcus maripaludis chaperonin (MmCpn), sequence (Q6LX38 1-543): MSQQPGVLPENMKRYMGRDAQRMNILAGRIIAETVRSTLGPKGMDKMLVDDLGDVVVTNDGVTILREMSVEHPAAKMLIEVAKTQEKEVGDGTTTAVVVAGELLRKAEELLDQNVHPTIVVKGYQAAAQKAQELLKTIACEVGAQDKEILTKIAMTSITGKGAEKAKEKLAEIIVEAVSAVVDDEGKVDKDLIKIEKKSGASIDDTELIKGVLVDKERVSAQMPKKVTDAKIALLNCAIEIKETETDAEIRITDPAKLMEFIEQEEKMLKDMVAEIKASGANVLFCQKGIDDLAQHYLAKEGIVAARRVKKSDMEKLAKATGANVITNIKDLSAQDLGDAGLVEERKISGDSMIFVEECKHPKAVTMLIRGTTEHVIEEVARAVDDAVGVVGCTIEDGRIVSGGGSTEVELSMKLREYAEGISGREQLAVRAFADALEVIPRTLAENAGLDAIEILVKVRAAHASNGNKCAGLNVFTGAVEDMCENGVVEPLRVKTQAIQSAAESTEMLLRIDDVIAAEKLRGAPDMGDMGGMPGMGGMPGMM
Thyrotropin receptor (Homo sapiens), sequence (P16473 whole entry, looked up): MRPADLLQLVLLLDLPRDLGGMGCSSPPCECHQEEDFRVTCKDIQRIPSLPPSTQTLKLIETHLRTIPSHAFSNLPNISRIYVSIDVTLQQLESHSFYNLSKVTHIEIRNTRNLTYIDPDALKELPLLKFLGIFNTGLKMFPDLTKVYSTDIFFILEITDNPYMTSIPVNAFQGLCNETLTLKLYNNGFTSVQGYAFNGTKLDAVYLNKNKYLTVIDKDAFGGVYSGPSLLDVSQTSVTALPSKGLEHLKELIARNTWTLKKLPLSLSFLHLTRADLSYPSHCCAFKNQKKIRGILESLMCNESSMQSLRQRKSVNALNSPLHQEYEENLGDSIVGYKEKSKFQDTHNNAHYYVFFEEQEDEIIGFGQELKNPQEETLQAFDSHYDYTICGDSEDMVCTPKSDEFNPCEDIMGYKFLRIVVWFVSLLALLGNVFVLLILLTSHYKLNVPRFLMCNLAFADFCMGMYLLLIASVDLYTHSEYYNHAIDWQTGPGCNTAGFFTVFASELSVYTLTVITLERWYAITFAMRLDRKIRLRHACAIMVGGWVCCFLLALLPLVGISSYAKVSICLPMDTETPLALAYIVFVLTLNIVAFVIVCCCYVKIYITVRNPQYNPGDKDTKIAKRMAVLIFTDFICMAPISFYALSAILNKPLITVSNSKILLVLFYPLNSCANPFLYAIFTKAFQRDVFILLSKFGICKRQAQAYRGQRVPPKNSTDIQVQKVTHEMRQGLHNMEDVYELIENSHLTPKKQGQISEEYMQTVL
Galactokinase (Homo sapiens), sequence (P51570 whole entry, looked up): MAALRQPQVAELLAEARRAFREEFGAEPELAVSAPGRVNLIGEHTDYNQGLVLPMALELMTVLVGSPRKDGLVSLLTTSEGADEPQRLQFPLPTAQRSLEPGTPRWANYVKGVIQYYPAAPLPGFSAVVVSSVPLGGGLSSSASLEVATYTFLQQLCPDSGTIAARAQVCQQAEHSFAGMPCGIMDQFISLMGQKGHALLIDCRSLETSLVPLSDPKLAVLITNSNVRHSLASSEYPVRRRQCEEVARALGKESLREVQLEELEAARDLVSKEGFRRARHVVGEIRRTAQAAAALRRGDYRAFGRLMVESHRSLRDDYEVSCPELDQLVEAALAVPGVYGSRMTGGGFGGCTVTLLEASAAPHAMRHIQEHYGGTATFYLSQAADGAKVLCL
Thyrotropin-releasing hormone receptor (Homo sapiens), sequence (P34981 whole entry, looked up): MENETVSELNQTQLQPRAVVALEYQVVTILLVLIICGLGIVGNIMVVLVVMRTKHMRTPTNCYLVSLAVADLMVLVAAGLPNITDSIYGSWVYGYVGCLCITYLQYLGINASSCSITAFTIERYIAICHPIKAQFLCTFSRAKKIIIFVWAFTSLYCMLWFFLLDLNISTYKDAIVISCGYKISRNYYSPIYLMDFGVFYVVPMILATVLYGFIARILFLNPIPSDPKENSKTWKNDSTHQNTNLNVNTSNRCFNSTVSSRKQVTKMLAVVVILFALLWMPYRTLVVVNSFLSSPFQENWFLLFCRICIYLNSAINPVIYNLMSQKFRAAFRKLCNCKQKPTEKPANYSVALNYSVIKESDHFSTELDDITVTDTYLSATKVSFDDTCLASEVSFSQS

`O=C(O)/C=C/C(O)c1ccc(Cl)cc1` (centres undefined): the Potency result in [1], in assay [2], in assay [3], in [4], in assay [8] and in [9] was “inactive” in each case. Further, the Potency result in assay [11], in [12], in [14], in assay [16] and in [17] was “inactive” each time. For the same molecule, the outcome in assay [5], in assay [6], in [7], in assay [10] and in [15] was inactive. Moreover, the activation in [13] was 0.125% (inactive). For the same molecule, the viability change in assay [14] was determined as 2.66%.
Regarding `CC(C)NC[C@@H](O)c1ccc(O)c(O)c1`, the Potency entry in [1], in assay [2], in [3], in assay [8], in assay [18] and in [9] was “inactive” each time. In addition, the Potency entry in assay [11], in assay [12] and in assay [14] was “inactive” throughout. Moreover, the viability change in assay [14] was determined as 0.444%. In [15], the call was inactive.
Consider `Oc1ccc(C2CNCc3sccc32)cc1O` (centres undefined), for which the Potency result in assay [1], in assay [2], in [3], in assay [4], in [18] and in [11] was “inactive” throughout. Further, the Potency result in assay [12], in assay [14], in assay [16] and in assay [17] was “inactive” each time. The molecule was called inactive in assay [5], in assay [6], in [7] and in [15]. Moreover, the Potency in [9] was 199 nM (active). In addition, the activation in assay [13] is 1.75% (inactive). Also, the viability change in [14] was -11.4%.
`CCCCC/C=C\CC(O)/C=C/c1cccc(CC(O)CCCCO)n1` (centres undefined): the Potency result in assay [1], in assay [2], in assay [3], in [8], in assay [18] and in assay [9] was “inactive” each time. The Potency result in assay [11], in [12], in [14], in assay [16] and in assay [17] was “inactive” each time. In assay [4], the Potency is 7.5 nM (active). In addition, the molecule was classed as inactive in [5], in assay [6] and in assay [7]. Further, in assay [13], the activation is -2.94% (inactive). The viability change in assay [14] was -0.641%.
Take `OC[C@H]1O[C@@H](n2cnc3c(NC4CCCC4)ncnc32)[C@H](O)[C@@H]1O`: the Potency result in [1], in assay [2], in assay [3], in assay [4], in [8] and in assay [9] was “inactive” each time. In addition, the Potency result in assay [12] and in [14] was “inactive” each time. In addition, the result in assay [5] and in assay [15] was inactive. The viability change in [14] was -2.89%.
As for `N#C/C(=C\c1ccc(-c2cc(Cl)ccc2Cl)o1)C(=O)Nc1cccc2ncccc12`, the Potency result in [1], in assay [2], in [3], in assay [4], in assay [8] and in [9] was “inactive” throughout. For the same molecule, the Potency result in assay [11] was “inactive”. Also, the molecule was called inactive in [5] and in assay [15]. Further, the Potency in assay [12] was 16400 nM (active).
Take `Oc1cc(O)cc(/C=C/c2ccc(O)c(O)c2)c1`: the Potency entry in assay [1], in assay [8], in [9], in [16] and in [17] was “inactive” each time. For the same molecule, the Potency is 844 nM (active) in [2]; 39800 nM (active) in assay [3]; 44700 nM (active) in [4]; 580 nM (active) in assay [18]; 3660 nM (active) in [11]. Besides, the outcome in assay [6], in [7] and in [15] was inactive. In addition, the activation in assay [13] is 0.938% (inactive).
For `CN(C)c1nc2c(Br)c(Br)c(Br)c(Br)c2[nH]1`, the Potency entry in assay [1], in [2], in assay [3], in [4], in assay [8] and in assay [18] was “inactive” throughout. Moreover, the Potency result in [9], in [11], in assay [16] and in [17] was “inactive” each time. In addition, the call in assay [5], in assay [6], in [7] and in assay [15] was inactive. Besides, the Potency was 1460 nM (active) in assay [12] and 16400 nM (active) in assay [14]. Also, the activation in assay [13] is 5.88% (inactive). Also, the viability change in assay [14] was -13.2%.
On to `O=C(O)CNC(=O)C(CS)Cc1ccccc1` (centres undefined), for which the Potency result in assay [1], in assay [2], in [4], in assay [8], in assay [18] and in [9] was “inactive” in each case. Moreover, the Potency result in assay [11], in [12], in assay [14] and in assay [17] was “inactive” each time. In addition, the outcome in [6], in assay [7] and in assay [15] was inactive. In addition, the activation in [13] was 0.625% (inactive). In addition, in assay [14], the viability change was 2.31%.
`CNc1ncnc2c1ncn2[C@@H]1O[C@H](CO)[C@@H](O)[C@H]1O`: the Potency result in [1], in assay [2], in [3], in [4], in assay [8] and in assay [9] was “inactive” in each case. The Potency entry in assay [12] and in [14] was “inactive” in each case. The call in [5] was inactive. The viability change in assay [14] was -0.614%.
Take `CNC(=O)[C@H]1O[C@@H](n2cnc3c(NCc4ccc(N)cc4)ncnc32)[C@H](O)[C@@H]1O`: the Potency result in assay [1], in assay [2], in assay [3], in [4], in [8] and in assay [18] was “inactive” each time. Besides, the Potency entry in assay [9] and in assay [12] was “inactive” throughout. For the same molecule, the molecule was called inactive in [5] and in assay [15].
As to `COC1=C(OC)C(=O)c2ccccc2C1=O`, the Potency entry in assay [1], in [2], in assay [3], in [4], in [8] and in assay [18] was “inactive” in each case. Further, the Potency entry in [9], in assay [11], in [12] and in [16] was “inactive” in each case. In addition, the result in assay [5], in assay [6], in assay [7] and in [15] was inactive. Further, the activation in [13] is 0.688% (inactive).
`CNC(=O)[C@H]1O[C@@H](n2cnc3c(NCc4cccc(I)c4)ncnc32)[C@H](O)[C@@H]1O`: the Potency entry in assay [1], in [2], in assay [3], in assay [8], in assay [18] and in [9] was “inactive” throughout. Further, the molecule was called inactive in assay [5] and in assay [15].
